Values without a mark were called inactive. Records with an inconclusive call do not appear. Calls of active or inactive are those of the source. Calls come from the whole dose curve; as a rule, active = well fitted curve in the direction sought with a large enough effect; inconclusive = small, poorly fitted or top-dose-only effect, or another doubt; inactive = no such curve, though single readings can be large; an effect the other way counts as inactive or inconclusive.

Data on 18 compounds can be found in PubChem BioAssay (NCATS).

Assay [1] can be described thus: Quantitative High-Throughput drug screen in 47 multiple myeloma cell lines against the NCATS MIPE library collection: OPM1_PLB cell viability assay (AID 1918989). Note: nearly all actives have a fitted effect of over 40% in size. Note: potency is the fitted concentration of half-maximal effect. In outline: (§1)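 Inhibition of viability over 48 h was scored by ATP content (CellTiter-Glo) in 500-cell wells. Zero and full viability were defined by media-only and DMSO-only wells.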
Assay [2] is described as follows: Quantitative High-Throughput drug screen in 47 multiple myeloma cell lines against the NCATS MIPE library collection: SKMM1_PLB cell viability assay (AID 1919863). For viability: series mostly up to about 46 µM. Note: nearly all actives have a fitted effect of over 35% in size. Note: potency is the fitted concentration of half-maximal effect. As to conditions: SKMM1 myeloma viability, CellTiter-Glo ATP, 48 h; viability: hits give low values. In short, it runs like this:
as §1
A general note: ATP-based viability assays read luminescence as a measure of living cells.

Assay [3] can be described thus: Quantitative High-Throughput drug screen in 47 multiple myeloma cell lines against the NCATS MIPE library collection: U266_ATCC cell viability assay (AID 1919864). Note: nearly all actives have a fitted effect of over 35% in size. Note: potency is the fitted concentration of half-maximal effect. In short, it runs like this: as §1
A short description of assay [4]: Quantitative High-Throughput drug screen in 47 multiple myeloma cell lines against the NCATS MIPE library collection: XG1_PLB cell viability assay (AID 1919866). Note: nearly all actives have a fitted effect of over 35% in size. Note: potency is the fitted concentration of half-maximal effect. In outline: as §1
Assay [5] is described as follows: Quantitative High-Throughput drug screen in 47 multiple myeloma cell lines against the NCATS MIPE library collection: PE2_PLB cell viability assay (AID 1919869). Note: nearly all actives have a fitted effect of over 35% in size. Note: potency is the fitted concentration of half-maximal effect. In outline: as §1
Assay [6] can be described thus: Quantitative High-Throughput drug screen in 47 multiple myeloma cell lines against the NCATS MIPE library collection: PCM6_Riken cell viability assay (AID 1919870). Note: nearly all actives have a fitted effect of over 30% in size. Note: potency is the fitted concentration of half-maximal effect. In outline:
as §1

The nature of assay [7]: Quantitative High-Throughput drug screen in 47 multiple myeloma cell lines against the NCATS MIPE library collection: KMS11_JCRBsus cell viability assay (AID 1919873). Note: nearly all actives have a fitted effect of over 50% in size. Note: potency is the fitted concentration of half-maximal effect. In outline: as §1
The nature of assay [8]: Quantitative High-Throughput drug screen in 47 multiple myeloma cell lines against the NCATS MIPE library collection: KMS28BM_JCRB cell viability assay (AID 1919874). Note: nearly all actives have a fitted effect of over 35% in size. Note: potency is the fitted concentration of half-maximal effect. In outline: as §1
The nature of assay [9]: Quantitative High-Throughput drug screen in 47 multiple myeloma cell lines against the NCATS MIPE library collection: RPMI8226_ATCC cell viability assay (AID 1919871). Note: nearly all actives have a fitted effect of over 30% in size. Note: potency is the fitted concentration of half-maximal effect. In short, it runs like this:
as §1

Assay [10] is described as follows: Quantitative High-Throughput drug screen in 47 multiple myeloma cell lines against the NCATS MIPE library collection: OCIMY5_PLB cell viability assay (AID 1918988). Note: nearly all actives have a fitted effect of over 65% in size. Note: potency is the fitted concentration of half-maximal effect. In outline:
as §1

The nature of assay [11]: Quantitative High-Throughput drug screen in 47 multiple myeloma cell lines against the NCATS MIPE library collection: VP6_DJ cell viability assay (AID 1919867). Note: nearly all actives have a fitted effect of over 40% in size. Note: potency is the fitted concentration of half-maximal effect. In short, it runs like this: as §1
The target of assay [12] is Cytochrome P450 2D6 (Homo sapiens) (UniProt P10635). Put plainly: qHTS for inhibitors of CYP2D6 against the NCATS DSHEA and TCM libraries (AID 1919972). Note: potency is the fitted concentration of half-maximal effect. To be noted: CYP2D6 enzymatic inhibition, luminescence qHTS. In outline:
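Luminescent P450-Glo read-out of CYP2D6 turnover of a luciferin substrate after NADPH-driven reaction of 30-45 min at room temperature. Compounds were first preincubated 15 min with enzyme at titrated concentrations; quinidine was the intraplate control.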
In general terms: qHTS replaces the single test concentration by a dilution series.

The target of assay [13] is Cytochrome P450 2C19 (Homo sapiens) (UniProt P33261). Put plainly: qHTS for inhibitors of CYP2C19 against the NCATS DSHEA and TCM libraries (AID 1919974).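 Note: luminescence from luciferin released by CYP2C19 oxidation of a pro-luciferin substrate; potency is the fitted concentration of half-maximal effect.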 To be noted: CYP2C19 enzyme inhibition, luminescence qHTS. In outline:
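Read-out is luminescence after P450-Glo detection (30 min, RT). Before that: 15 min compound–enzyme preincubation, then 30-45 min reaction with 1x NADPH regeneration solution, substrate concentration isoform-specific.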

Assay [14] is described as follows: KB-3-1 P-gp reporter qHTS against the NCATS DSHEA and TCM libraries (AID 1919975). Note: 0% is about no effect. In short, it runs like this: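 Cell viability qHTS: 500 KB-3-1 cells/well, substances in titration, ~72 h, 37C; luminescent CellTiter-Glo read.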
In assay [15] the target is Cytochrome P450 1A2 (Homo sapiens) (UniProt P05177). Nature of the assay: qHTS for inhibitors of CYPIA2 against the NCATS DSHEA and TCM libraries (AID 1919976). Note: potency is the fitted concentration of half-maximal effect. To be noted: recombinant CYP1A2 enzyme activity, luminescence. In outline: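 CYP1A2 + luciferin substrate, 100 mM KPO4-type buffer; cmpd 15 min RT; 1x NADPH regen, 30-45 min RT dark; detection reagent 30 min RT; luminescence. Minus-enzyme wells as background; furafylline intraplate control.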

Assay [16] is described as follows: KB-8-5-11 P-gp reporter qHTS against the NCATS DSHEA and TCM libraries (AID 1919977). Note: 0% is about no effect. In short, it runs like this: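 Viability of drug-resistant KB-8-5-11 cells is measured by CellTiter-Glo luminescence following roughly 72 h treatment at 37C. Substances were titrated, with bortezomib as intraplate control.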
Assay [17] is described as follows: qHTS Counterscreen for compound interference against the NCATS DSHEA and TCM libraries (AID 1919978).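 Note: compounds preincubated with 1 µM D-luciferin or buffer before detection reagent; % of control where 0% means no effect.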 As to conditions: firefly luciferase detection reagent interference, luminescence. In short, it runs like this:
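Interference check: test samples were incubated with D-luciferin (final 1 uM) or buffer only for 15 min, room temperature, in a qHTS titration up to 39.8 uM, then developed with detection reagent and read by luminescence.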

Assay [18] in a line: Dual reporter qHTS for agonist of Pregnane X Receptor (hPXR) against the NCATS DSHEA and TCM libraries: Fluorescence readout (AID 1920058). Note: 0% is about no effect. In outline:
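HepG2 hPXR-Luc, 2000 cells/well, 5 h attach; cpds ~24 h, 37 °C/5% CO2; CellTiter-Fluor 1 h; fluor. Ex/Em 405/540 nm = viability.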

The target in assay [19] is Nuclear receptor subfamily 1 group I member 2 (Homo sapiens) (UniProt O75469). Nature of the assay: Dual reporter qHTS for antagonist of Pregnane X Receptor (hPXR) against the NCATS DSHEA and TCM libraries: Luminescence Readout (AID 1920060). Note: 0% is about no effect. In short, it runs like this:
(§2)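 Rifampicin-stimulated (2 uM final) hPXR-luciferase HepG2 cells were treated for 24 h with DSNP/TCM substances. Viability came from CellTiter-Fluor fluorescence, reporter activity from ONE-Glo luminescence.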

The nature of assay [20]: Dual reporter qHTS for antagonist of Pregnane X Receptor (hPXR) against the NCATS DSHEA and TCM libraries: Fluorescence Readout (AID 1920061). Note: 0% is about no effect. In short, it runs like this:
as §2

Chain of Cytochrome P450 2D6 (Homo sapiens) (P10635 whole entry, looked up): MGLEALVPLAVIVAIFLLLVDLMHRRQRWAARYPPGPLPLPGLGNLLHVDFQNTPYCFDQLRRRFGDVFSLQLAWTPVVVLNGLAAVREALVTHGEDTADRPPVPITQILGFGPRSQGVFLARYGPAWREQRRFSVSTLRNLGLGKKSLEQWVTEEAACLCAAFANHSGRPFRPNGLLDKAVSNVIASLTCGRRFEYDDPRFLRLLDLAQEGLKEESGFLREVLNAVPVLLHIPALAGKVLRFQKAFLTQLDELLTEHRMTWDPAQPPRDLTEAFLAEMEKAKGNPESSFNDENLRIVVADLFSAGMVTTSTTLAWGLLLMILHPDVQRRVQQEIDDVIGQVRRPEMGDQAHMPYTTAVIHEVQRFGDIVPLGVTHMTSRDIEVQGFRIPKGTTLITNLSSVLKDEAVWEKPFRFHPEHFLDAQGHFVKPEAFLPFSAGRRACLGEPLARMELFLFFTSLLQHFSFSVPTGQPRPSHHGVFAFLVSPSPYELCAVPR
Chain of Cytochrome P450 1A2 (Homo sapiens) (P05177 whole entry, looked up): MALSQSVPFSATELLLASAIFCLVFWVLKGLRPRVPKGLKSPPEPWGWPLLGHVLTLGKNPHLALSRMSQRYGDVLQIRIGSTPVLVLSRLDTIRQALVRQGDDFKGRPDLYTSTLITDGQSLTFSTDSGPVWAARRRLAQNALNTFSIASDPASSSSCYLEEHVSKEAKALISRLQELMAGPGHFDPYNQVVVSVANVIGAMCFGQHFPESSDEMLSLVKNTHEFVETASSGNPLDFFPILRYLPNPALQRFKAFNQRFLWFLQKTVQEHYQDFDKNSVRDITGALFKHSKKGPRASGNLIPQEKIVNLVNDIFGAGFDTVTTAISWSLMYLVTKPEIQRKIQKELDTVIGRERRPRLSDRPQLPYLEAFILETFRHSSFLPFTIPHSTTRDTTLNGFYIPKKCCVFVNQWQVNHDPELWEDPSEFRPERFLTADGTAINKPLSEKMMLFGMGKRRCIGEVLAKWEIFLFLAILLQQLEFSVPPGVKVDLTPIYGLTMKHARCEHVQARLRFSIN
Chain of Nuclear receptor subfamily 1 group I member 2 (Homo sapiens) (O75469 whole entry, looked up): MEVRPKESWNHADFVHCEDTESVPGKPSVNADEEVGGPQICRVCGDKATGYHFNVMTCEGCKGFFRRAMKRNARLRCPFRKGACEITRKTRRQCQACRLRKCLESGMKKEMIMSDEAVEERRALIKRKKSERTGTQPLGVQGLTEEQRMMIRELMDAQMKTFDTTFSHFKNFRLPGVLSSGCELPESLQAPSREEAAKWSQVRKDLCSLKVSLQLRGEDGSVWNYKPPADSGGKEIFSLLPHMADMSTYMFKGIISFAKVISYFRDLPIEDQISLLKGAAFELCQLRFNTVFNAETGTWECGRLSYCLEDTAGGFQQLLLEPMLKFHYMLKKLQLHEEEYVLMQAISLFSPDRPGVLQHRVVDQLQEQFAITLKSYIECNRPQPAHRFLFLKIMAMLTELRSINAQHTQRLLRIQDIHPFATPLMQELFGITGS
Chain of Cytochrome P450 2C19 (Homo sapiens) (P33261 whole entry, looked up, canonical isoform): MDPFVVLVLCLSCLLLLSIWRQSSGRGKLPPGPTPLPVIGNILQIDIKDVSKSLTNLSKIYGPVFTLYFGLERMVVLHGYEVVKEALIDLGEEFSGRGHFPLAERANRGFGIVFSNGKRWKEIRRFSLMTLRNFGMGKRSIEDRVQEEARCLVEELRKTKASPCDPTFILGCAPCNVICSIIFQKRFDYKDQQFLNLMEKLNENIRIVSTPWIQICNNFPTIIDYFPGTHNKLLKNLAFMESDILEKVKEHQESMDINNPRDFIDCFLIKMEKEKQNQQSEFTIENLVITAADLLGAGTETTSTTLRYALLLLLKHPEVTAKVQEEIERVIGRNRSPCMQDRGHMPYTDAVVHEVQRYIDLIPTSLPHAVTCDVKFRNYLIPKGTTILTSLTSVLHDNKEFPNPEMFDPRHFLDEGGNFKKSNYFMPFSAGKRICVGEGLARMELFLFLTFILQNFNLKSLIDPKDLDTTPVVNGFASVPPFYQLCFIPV

Broadly, the viability is a read-out of living cells in per cent, often relative to untreated cells. In the case of `O=C1CC[C@@]2(O)[C@H]3Cc4ccc(O)c5c4[C@@]2(CCN3CC2CC2)[C@H]1O5`, the Potency in [1] was 7430 nM (active). Further, the viability in [2] was 110%. Further, the Potency result in assay [3], in [4], in [5], in [6], in assay [7] and in [8] was “inactive” in each case.
In the case of `COC1(CS(=O)c2ccccc2)CCN(CCc2c[nH]c3ccc(F)cc23)CC1` (centres undefined), the viability in [2] is 116%. Further, the Potency entry in assay [3] and in [6] was “inactive” throughout. The Potency in assay [9] was 7430 nM (active); in assay [8], 743 nM (active).
Take `O=C(O)C(=O)c1cn(Cc2ccccc2)c2ccc(-c3ccc(OC(F)(F)F)cc3)cc12`: the Potency result in assay [1], in assay [9] and in assay [8] was “inactive” each time. Besides, the Potency in [2] was 3720 nM (active); in [3] it was 23500 nM (active); in assay [4] it was 9350 nM (active); in assay [6], 16600 nM (active).
As for `Cn1cc(C2=C(c3cn(C4CCN(Cc5ccccn5)CC4)c4ccccc34)C(=O)NC2=O)c2ccccc21`, the Potency in [10] is 7430 nM (active); in assay [1], 16600 nM (active); in assay [4], 5260 nM (active); in assay [11] it was 11800 nM (active); in assay [5] it was 8330 nM (active); in assay [6] it was 9350 nM (active). For the same compound, the viability in assay [2] was 86.1%. Besides, the Potency entry in assay [9] and in assay [8] was “inactive” throughout.
On to `CCCC(C)(COC(N)=O)COC(=O)NC(C)C` (centres undefined), for which the Potency result in assay [10], in assay [3], in assay [4], in assay [11], in assay [5] and in assay [6] was “inactive” throughout. Further, the Potency entry in assay [9] was “inactive”.
Regarding `COc1ccc(C(=O)c2c(C)n(CCN3CCOCC3)c3ccccc23)cc1`, the Potency result in [1], in [3], in [4], in assay [11], in [5] and in [6] was “inactive” in each case. The Potency entry in assay [9], in [7] and in assay [8] was “inactive” each time.
`COc1ccc2c(c1OC)CN1CCc3cc4c(cc3C1C2)OCO4` (centres undefined): the Potency result in [1], in [9] and in assay [8] was “inactive” each time. Besides, in assay [2], the viability was 104%. Also, the results for the Potency in assay [4], in [11] and in [6] were 14800 nM (active), 5900 nM (active) and 16600 nM (active), respectively.
With `CC1=C2C[C@@H]3[C@@H](CC=C4C[C@@H](O)CC[C@@]43C)[C@@H]2CC[C@]12O[C@H]1C[C@H](C)CN[C@H]1[C@H]2C`, the Potency was 11800 nM (active) in [10], 46.9 nM (active) in [1], 20900 nM (active) in assay [3] and 6620 nM (active) in [9]. Also, the Potency result in [4], in assay [5], in [6] and in [8] was “inactive” in each case.
As to `C#CCN(C)[C@H](C)Cc1ccccc1`, the Potency entry in assay [1], in assay [3], in [4] and in assay [5] was “inactive” each time. Moreover, the Potency in assay [2] was 16600 nM (active).
With `CC(C)CC(N(C)C)C1(c2ccc(Cl)cc2)CCC1` (centres undefined), the Potency result in [1] and in [5] was “inactive” each time. Moreover, the values for the Potency in [3] and in assay [7] were 4180 nM (active) and 18700 nM (active), respectively.
Turning to `CC(C)=CCOc1c2occc2cc2ccc(=O)oc12`, the Potency was 1780 nM (active) in assay [12], 12600 nM (active) in assay [13] and 1260 nM (active) in assay [15]. Further, the result in assay [14], in [16], in assay [18], in [19] and in assay [20] was inactive. In [17], the max response is 2.08%.
Turning to `C[C@@H]1[C@@H](C(=O)C[C@H]2O[C@@H]3O[C@]4(C)CC[C@@H]5[C@H](C)CC[C@@H]([C@H]2C)[C@@]35OO4)O[C@@H]2O[C@]3(C)CC[C@H]4[C@H](C)CC[C@@H]1[C@@]24OO3`, the Potency in [10] is 332 nM (active); in [1], 418 nM (active); in [2], 743 nM (active); in [5] it was 264 nM (active); in assay [9], 833 nM (active).
Take `COC[C@@H](NC(C)=O)C(=O)NCc1ccccc1`: the Potency entry in assay [10], in assay [1], in assay [4], in [11], in [6] and in assay [9] was “inactive” throughout. Also, the Potency entry in [7] and in assay [8] was “inactive” each time. The viability in assay [2] was 103%.
On to `COc1ccc(C(CN(C)C)C2(O)CCCCC2)cc1` (centres undefined), for which the Potency entry in [1], in assay [5], in assay [9] and in assay [7] was “inactive” in each case.
On to `C[C@@H]1[C@@H](CC(C[C@H]2O[C@@H]3O[C@]4(C)CC[C@@H]5[C@H](C)CC[C@@H]([C@H]2C)[C@@]35OO4)C[S+](=O)([O-])c2ccc(COC(=O)N(C)C)cc2)O[C@@H]2O[C@]3(C)CC[C@H]4[C@H](C)CC[C@@H]1[C@@]24OO3` (some centres undefined), for which the Potency in assay [10] was 209 nM (active); in assay [1] it was 372 nM (active); in assay [2], 166 nM (active); in assay [3], 372 nM (active); in [4], 296 nM (active); in assay [11] it was 372 nM (active). Moreover, the Potency was 264 nM (active) in assay [5]; 418 nM (active) in assay [6]; 296 nM (active) in assay [9]; 148 nM (active) in assay [7]; 264 nM (active) in assay [8].
Regarding `C=C(C)[C@H]1Cc2c(ccc3c2O[C@@H]2COc4cc(OC)c(OC)cc4[C@@H]2C3=O)O1`, the Potency in assay [10] was 833 nM (active); in [1], 7430 nM (active); in assay [3], 332 nM (active); in [4], 264 nM (active); in assay [11], 166 nM (active); in [5], 372 nM (active). Besides, the Potency in assay [7] was 332 nM (active).
On to `CN1CCN(C(=O)O[C@H]2c3nccnc3C(=O)N2c2ccc(Cl)cn2)CC1`, for which the Potency entry in assay [1], in [4], in assay [11], in [5], in assay [6] and in [9] was “inactive” throughout. In addition, the Potency entry in assay [7] and in assay [8] was “inactive” throughout.
Turning to `CNCC(O)c1ccc(O)cc1` (centres undefined), the Potency entry in assay [1], in assay [3], in [4], in assay [5], in assay [9] and in assay [7] was “inactive” each time. Besides, the Potency entry in [8] was “inactive”.
